Assay results: PubChem BioAssay (Tox21)
Where “and” joins values, the source holds several entries; their conditions need not be identical. Equal values may be shown once. Records with an inconclusive call do not appear. Entries that show only a call come without a potency. More than one record can exist for a structure, and the calls need not agree. Calls of active or inactive are those of the source. Unless noted, the call rests on the fitted dose curve.

Assays:
[1] = Nuclear factor erythroid 2-related factor 2/antioxidant responsive element (Nrf2/ARE) small molecule agonists: qHTS cell viability counter screen in human keratinocytes (AID 1919968; active means well fitted curve in the direction sought with a large enough effect in the repeat runs; an effect the other way counts as inactive or inconclusive; further: nearly all actives have a fitted effect of over 55% in size; further: potency means the concentration at half of the fitted maximal effect)
Outline: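 HaCaT ARE reporter line, 1,500 cells/well; 5 h settle, 37 C/5% CO2; cpd in DMSO pinned; 23 h exposure; CellTiter-Fluor, 1 h; fluorescence.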

[2] = Nuclear factor erythroid 2-related factor 2/antioxidant responsive element (Nrf2/ARE) small molecule agonists: luciferase reporter gene qHTS assay in human keratinocytes (AID 1919969); further: nearly all actives have a fitted effect of over 35% in size; further: potency means the concentration at half of the fitted maximal effect
[3] = target: Gonadotropin-releasing hormone receptor (Homo sapiens) (UniProt P30968); assay: Human gonadotropin-releasing hormone receptor (GnRHR) small molecule agonists, calcium flux assay in GnRHR-HEK293 cells (AID 1920063); further: nearly all actives have a fitted effect of over 35% in size
Outline: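 GnRHR-HEK293, 1500 cells/well, 18 h 37 C/5% CO2; Ca dye 1 h 37 C; cpd pinned (DMSO), agonist mode; kinetic FL 480/540, 3 min, 1 s reads; 15 conc, n=3.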

[4] = target: KiSS-1 receptor (Homo sapiens) (UniProt Q969F8); assay: Human kisspeptin (KISS1R) small molecule agonists, calcium flux assay in KISS1R-HEK293 cells (AID 1920064; active means well fitted curve in the direction sought with a large enough effect in the repeat runs; an effect the other way counts as inactive or inconclusive)
Outline: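 Stable human KISS1R HEK293 line; 18 h plating, 37 C/5% CO2; calcium dye 1 h 37 C; compound pin transfer; kinetic fluorescence Ex/Em 480/540, 3 min.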

[5] = G protein-coupled receptor (GPCR) small molecule agonists, calcium flux assay: HEK293 wild type cell line counter screen (AID 1920065)
Outline: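 Kinetic fluorescence at Ex/Em 480/540, recorded every second over 3 min, served as the read-out after compound addition. Each compound was tested at 15 concentrations in triplicate on cells pre-loaded with calcium dye for 1 h.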

[6] = p53 small molecule agonists, cell-based qHTS assay with human liver microsomes (AID 1963577); further: potency means the concentration at half of the fitted maximal effect;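 on activation: p53 response element beta-lactamase reporter cells with liver microsomes plus NADPH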
Outline: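 16 h, 37 C exposure of p53RE-bla cells to compounds with human liver microsomes and NADPH (0.5 mg/mL final each); detection via LiveBLAzer mixture, 2 h dark at room temperature.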

[7] = p53 small molecule agonists, cell-based qHTS assay with human liver microsomes: qHTS cell viability counter screen (AID 1963579); further: nearly all actives have a fitted effect of over 45% in size; further: potency means the concentration at half of the fitted maximal effect
Outline: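 In this multiplexed counter screen, the reporter plates were subsequently treated with CellTiter-Glo so that cell viability, reflected by luminescence, could be recorded for p53RE-bla cells dosed 16 h with compounds under microsomal activation (HLM and NADPH).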

[8] = p53 small molecule agonists, cell-based qHTS assay with rat liver microsomes: qHTS cell viability counter screen (AID 1963580); further: nearly all actives have a fitted effect of over 45% in size; further: potency means the concentration at half of the fitted maximal effect
Outline: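 Intracellular ATP, by CellTiter-Glo luminescence, defines viability. HCT-116 p53RE-bla cells, 4,000 per well, were compound-treated in the presence of rat liver microsomes and NADPH for 16 h at 37 C.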

[9] = p53 small molecule agonists, cell-based qHTS assay: qHTS cell viability counter screen (AID 1963581); further: nearly all actives have a fitted effect of over 45% in size
Outline: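 HCT-116 p53RE-bla cells, 4,000/well, plated 5 h before compound pin transfer; 16 h at 37 C; bla substrate 2 h RT; then CellTiter-Glo, 30 min RT, luminescence.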

[10] = p53 small molecule agonists, cell-based qHTS assay (AID 1963582; active means well fitted activation curve with a large enough effect in the signal ratio in the repeat runs, not every such curve was filed as active; the % refers to the signal ratio)
Outline: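 Reporter line: p53RE-bla. Pre-incubation 5 h, 37 C, 5% CO2; compound (DMSO, pin tool) 16 h, 37 C; B/G FRET substrate 2 h RT; fluorescence intensity read.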

[11] = target: 5-hydroxytryptamine receptor 2A (Homo sapiens) (UniProt P28223); assay: 5-hydroxytryptamine receptor 2A (HTR2A) small molecule agonists, cell-based qHTS assay (AID 1963587); further: nearly all actives have a fitted effect of over 30% in size
Outline: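 Kinetic calcium-flux fluorescence (2 min, 1 sec intervals) after compound addition in agonist mode. HTR2A-CHO cells were cultured 18 h, then dye-loaded 1 h at 37 C.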

[12] = target: Muscarinic acetylcholine receptor M1 (Homo sapiens) (UniProt P11229); assay: Cholinergic receptor muscarinic 1 (CHRM1) small molecule antagonists, cell-based qHTS assay (AID 1963588); further: nearly all actives have a fitted effect of over 40% in size; further: potency means the concentration at half of the fitted maximal effect
Outline: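 CHRM1-CHO calcium-flux assay, antagonist mode. Cells were seeded 18 h, dye-loaded 1 h at 37 C and given compound for 5 min at RT, then acetylcholine was added at 50nM. FDSS fluorescence was read 3 min; 15 concentrations, three runs.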

[13] = target: Muscarinic acetylcholine receptor M1 (Homo sapiens) (UniProt P11229); assay: Cholinergic receptor muscarinic 1 (CHRM1) small molecule agonists, cell-based qHTS assay (AID 1963589); further: nearly all actives have a fitted effect of over 35% in size
Outline: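 Human M1 in stable CHO line; 18 h plating, 1 h dye load 37 C; cpd added (agonist mode); Ca2+ fluorescence kinetic read, 1 s intervals; 15 conc, 3 runs.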

[14] = cAMP Responsive Elements (CRE) small molecule agonists, cell-based qHTS assay (AID 1963590)
Outline: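 HEK 293T CRE-bla, 2,000 cells/well, 18 h preincubation 37 C/5% CO2; cpds (DMSO) pinned, 3 h; LiveBLAzer B/G FRET substrate, 2 h RT.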

[15] = cAMP Responsive Elements (CRE) small molecule antagonists, cell-based qHTS assay (AID 1963591; active means well fitted inhibition curve with a large enough effect in the signal ratio in the repeat runs, not every such curve was filed as active; the % refers to the signal ratio)
Outline: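 Beta-lactamase reporter read by FRET substrate (LiveBLAzer B/G) after 2 h at room temperature. CRE-bla HEK293T cells had received compound plus 0.25 uM (final) NKH477 for 3 h at 37 °C.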

[16] = target: D(2) dopamine receptor (Homo sapiens) (UniProt P14416); assay: Dopamine D2 receptor (DRD2) small molecule agonists, cell-based qHTS assay (AID 1963594); further: nearly all actives have a fitted effect of over 35% in size
Outline: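 cAMP accumulation in DRD2-HEK293 cells measured by HTRF after 1 h detection; compounds added 10 min before NKH477 (200nM […]) forskolin-analogue stimulation, 30 min at room temperature, with Ro20-1724 present at 0.1 mM final.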

[17] = target: D(2) dopamine receptor (Homo sapiens) (UniProt P14416); assay: Dopamine D2 receptor (DRD2) small molecule antagonists, cell-based qHTS assay (AID 1963595; active means well fitted inhibition curve with a large enough effect in the signal ratio in the repeat runs, with a control signal flat; the % refers to the signal ratio)
Outline: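 DRD2-HEK293; 0.1 mM Ro20-1724; cpd 10 min RT; NKH477 200 nM + quinpirole 12 nM, 30 min RT; HTRF cAMP (cAMP-d2/anti-cAMP cryptate), 665/620 nm ratio after 1 h.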

[18] = target: 5-hydroxytryptamine receptor 2A (Homo sapiens) (UniProt P28223); assay: 5-hydroxytryptamine receptor 2A (HTR2A) small molecule antagonists, cell-based qHTS assay (AID 1963586); further: nearly all actives have a fitted effect of over 45% in size; further: potency means the concentration at half of the fitted maximal effect
Outline: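 Antagonist-mode intracellular calcium assay: DOI (4 nM) added after 5 min compound pre-incubation at room temperature to dye-loaded HTR2A-CHO cells. Fluorescence followed for 3 min, sampled every second.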

[19] = target: Beta-2 adrenergic receptor (Homo sapiens) (UniProt P07550); assay: Adrenergic beta2 receptor (ADRB2) small molecule antagonists, cell-based qHTS assay (AID 1963592); further: series mostly up to about 92 µM; nearly all actives have a fitted effect of over 50% in size
Outline: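 Cells (CHO, stable ADRB2 overexpression) incubated 18-20hr at 37C; compounds added from DMSO; agonist mix (1nM isoproterenol, 100uM IBMX, 25uM Ro-20-1724) added; 0.5hr RT; d2-cAMP and anti-cAMP-cryptate added; 1hr RT; 665/615 nm read.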

Muscarinic acetylcholine receptor M1 (Homo sapiens), sequence (P11229 whole entry, looked up): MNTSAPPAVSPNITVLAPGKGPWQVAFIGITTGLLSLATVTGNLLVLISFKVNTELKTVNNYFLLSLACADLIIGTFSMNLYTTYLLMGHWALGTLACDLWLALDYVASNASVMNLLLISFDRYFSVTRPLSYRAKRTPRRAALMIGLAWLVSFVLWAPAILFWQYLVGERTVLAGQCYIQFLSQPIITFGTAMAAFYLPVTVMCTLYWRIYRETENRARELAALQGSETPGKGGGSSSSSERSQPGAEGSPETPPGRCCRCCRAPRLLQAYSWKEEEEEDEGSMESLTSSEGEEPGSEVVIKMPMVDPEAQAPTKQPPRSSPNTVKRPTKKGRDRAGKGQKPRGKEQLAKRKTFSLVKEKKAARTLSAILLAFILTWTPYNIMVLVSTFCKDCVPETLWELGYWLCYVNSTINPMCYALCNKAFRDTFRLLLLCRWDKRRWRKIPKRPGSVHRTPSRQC
Beta-2 adrenergic receptor (Homo sapiens), sequence (P07550 whole entry, looked up): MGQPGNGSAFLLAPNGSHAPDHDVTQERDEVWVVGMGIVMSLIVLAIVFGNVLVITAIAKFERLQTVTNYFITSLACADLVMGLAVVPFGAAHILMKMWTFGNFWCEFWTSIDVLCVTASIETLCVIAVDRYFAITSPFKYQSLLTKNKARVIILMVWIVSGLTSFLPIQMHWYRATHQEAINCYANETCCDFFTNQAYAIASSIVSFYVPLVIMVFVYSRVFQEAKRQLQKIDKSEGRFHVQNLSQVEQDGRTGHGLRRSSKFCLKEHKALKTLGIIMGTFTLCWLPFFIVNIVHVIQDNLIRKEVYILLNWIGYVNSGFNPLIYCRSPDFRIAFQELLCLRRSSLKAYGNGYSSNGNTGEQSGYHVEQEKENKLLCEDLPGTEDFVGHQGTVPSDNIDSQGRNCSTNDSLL
KiSS-1 receptor (Homo sapiens), sequence (Q969F8 whole entry, looked up): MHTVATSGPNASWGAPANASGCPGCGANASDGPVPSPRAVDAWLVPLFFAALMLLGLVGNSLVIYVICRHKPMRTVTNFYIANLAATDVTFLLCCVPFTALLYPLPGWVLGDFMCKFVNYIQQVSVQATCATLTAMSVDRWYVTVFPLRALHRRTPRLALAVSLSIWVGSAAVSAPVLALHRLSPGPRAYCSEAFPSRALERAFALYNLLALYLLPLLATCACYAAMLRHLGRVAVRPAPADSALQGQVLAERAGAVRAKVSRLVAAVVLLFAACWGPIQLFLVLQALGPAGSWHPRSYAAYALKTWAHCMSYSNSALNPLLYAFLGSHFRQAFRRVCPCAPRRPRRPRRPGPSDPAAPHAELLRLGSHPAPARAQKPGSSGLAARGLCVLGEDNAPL
D(2) dopamine receptor (Homo sapiens), sequence (P14416 whole entry, looked up): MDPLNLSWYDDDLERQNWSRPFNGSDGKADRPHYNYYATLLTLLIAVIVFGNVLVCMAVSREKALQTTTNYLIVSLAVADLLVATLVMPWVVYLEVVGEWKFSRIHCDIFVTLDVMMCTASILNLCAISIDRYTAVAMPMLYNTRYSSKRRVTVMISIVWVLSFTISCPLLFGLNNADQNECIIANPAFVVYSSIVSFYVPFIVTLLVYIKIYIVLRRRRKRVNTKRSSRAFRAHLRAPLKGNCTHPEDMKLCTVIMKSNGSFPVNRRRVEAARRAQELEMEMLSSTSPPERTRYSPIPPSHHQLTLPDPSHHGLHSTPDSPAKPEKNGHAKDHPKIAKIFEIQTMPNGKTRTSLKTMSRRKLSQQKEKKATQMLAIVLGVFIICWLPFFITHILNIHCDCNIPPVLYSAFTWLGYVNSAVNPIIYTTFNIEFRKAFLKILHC
Gonadotropin-releasing hormone receptor (Homo sapiens), sequence (P30968 whole entry, looked up): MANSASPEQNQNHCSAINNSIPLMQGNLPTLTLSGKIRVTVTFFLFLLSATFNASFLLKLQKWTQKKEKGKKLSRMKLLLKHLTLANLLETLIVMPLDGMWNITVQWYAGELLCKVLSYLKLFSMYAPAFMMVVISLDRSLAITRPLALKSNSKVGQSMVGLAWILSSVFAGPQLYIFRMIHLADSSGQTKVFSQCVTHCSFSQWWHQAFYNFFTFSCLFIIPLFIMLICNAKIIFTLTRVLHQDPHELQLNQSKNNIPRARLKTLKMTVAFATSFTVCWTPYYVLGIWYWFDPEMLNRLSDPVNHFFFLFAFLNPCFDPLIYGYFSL
5-hydroxytryptamine receptor 2A (Homo sapiens), sequence (P28223 whole entry, looked up): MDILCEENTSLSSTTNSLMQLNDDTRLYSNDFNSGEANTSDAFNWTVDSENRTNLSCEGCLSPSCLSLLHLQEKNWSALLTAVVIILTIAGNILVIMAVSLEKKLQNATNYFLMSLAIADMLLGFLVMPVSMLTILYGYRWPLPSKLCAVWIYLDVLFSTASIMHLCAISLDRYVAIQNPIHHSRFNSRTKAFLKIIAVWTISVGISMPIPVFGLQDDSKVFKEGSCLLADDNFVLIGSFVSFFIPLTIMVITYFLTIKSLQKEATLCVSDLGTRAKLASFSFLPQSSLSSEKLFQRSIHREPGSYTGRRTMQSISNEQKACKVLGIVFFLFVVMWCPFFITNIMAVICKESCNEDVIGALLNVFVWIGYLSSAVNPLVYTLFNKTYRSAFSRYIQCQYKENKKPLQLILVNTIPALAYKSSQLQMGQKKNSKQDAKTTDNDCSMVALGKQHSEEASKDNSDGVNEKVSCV

SMILES | Potency [1] | Potency [2] | Potency [3] | Potency [4] | Potency [5] | Potency [6] | Potency [7] | Potency [8] | Potency [9] | Potency [10] | Potency [11] | Potency [12] | Potency [13] | Potency [14] | Potency [15] | Potency [16] | Potency [17] | Potency [18] | Potency [19]
O=C(Cl)c1ccccc1 | inactive | inactive | inactive | inactive | inactive | inactive | inactive | inactive | inactive | inactive | inactive | inactive | inactive | inactive | inactive | inactive | inactive |  | 
C=Cc1cccc(CCl)c1 | inactive | inactive | inactive | inactive | inactive | inactive | inactive | inactive | inactive | inactive | inactive | inactive | inactive | inactive | inactive | inactive | inactive | inactive | inactive
CNC(=O)Oc1cccc2c1OC(C)(C)O2 | inactive | inactive | inactive | inactive | inactive | inactive | inactive | inactive | inactive | inactive | inactive | inactive | inactive | inactive |  | inactive | inactive | inactive | inactive
O=NN1CCCCC1 | inactive | inactive | inactive | inactive | inactive | inactive | inactive |  | inactive | inactive | inactive | inactive | inactive | inactive | inactive | inactive | inactive | inactive | inactive
CC1CN1 (stereo unspecified) | inactive | inactive | inactive | inactive | inactive | inactive | inactive | inactive | inactive | inactive | inactive | 3.75 µM (active) | inactive | inactive | inactive | inactive | inactive | inactive | inactive
COP(=O)(OC)C(O)C(Cl)(Cl)Cl (stereo unspecified) | inactive | 43.7 µM (active) and 61.1 µM (active) and inactive | inactive | inactive | inactive | 1.46 µM (active) |  |  | inactive | inactive | inactive | inactive | inactive | inactive | inactive | inactive | inactive | inactive and 8.39 µM (active) | inactive
CCCOC(=O)c1cncn1C(C)c1ccccc1 (stereo unspecified) | inactive | inactive | inactive | inactive | inactive | inactive | inactive | inactive | inactive | inactive | inactive | inactive | inactive | inactive | inactive | inactive | inactive | inactive | inactive
O=C1C(Cl)=C(Cl)C(=O)C(Cl)=C1Cl | 27.2 µM (active) and 27.3 µM (active) | 4.84 µM (active) and 9.69 µM (active) | inactive | inactive | inactive | inactive | 40.8 µM (active) | inactive and 40.8 µM (active) | inactive |  | inactive | inactive | inactive | inactive | inactive |  |  | inactive | 
CC[n+]1c(-c2ccccc2)c2cc(N)ccc2c2ccc(N)cc21 | 48.3 µM (active) and 7.5 µM (active) | inactive and 10.6 µM (active) | inactive | inactive | inactive | inactive | inactive |  | inactive |  | inactive | 8.36 µM (active) and 9.18 µM (active) | inactive | inactive |  |  |  | inactive | 
O=P(Oc1ccccc1)(Oc1ccccc1)Oc1ccccc1 | inactive | 60.8 µM (active) and inactive | inactive | inactive | inactive | inactive | inactive | inactive | inactive |  | inactive | inactive | inactive | inactive | inactive | inactive | inactive |  | inactive
CCN(CC)N=O | inactive | inactive | inactive | inactive | inactive | inactive | inactive | inactive | inactive | inactive |  |  |  | inactive | inactive | inactive | inactive |  | inactive
O=[N+]([O-])c1ccc(CBr)cc1 | inactive | inactive | inactive | inactive | inactive | inactive | inactive |  | inactive | inactive | inactive | inactive | inactive | inactive |  |  | inactive | inactive | inactive
CCN(CC)C(=O)/C(Cl)=C(\C)OP(=O)(OC)OC | inactive | inactive | inactive | inactive | inactive | 1.86 µM (active) and 9.13 µM (active) | inactive | inactive | inactive | inactive | inactive | inactive | inactive | inactive | inactive | inactive | inactive | inactive | inactive
CCC(CC)Nc1c([N+](=O)[O-])cc(C)c(C)c1[N+](=O)[O-] | inactive | 17.5 µM (active) and 48.5 µM (active) | inactive | inactive | inactive | inactive | inactive | inactive | inactive |  | inactive | inactive |  | inactive | inactive | inactive | inactive | inactive | inactive
O=S(=O)(O)C(F)(F)C(F)(F)C(F)(F)C(F)(F)C(F)(F)C(F)(F)C(F)(F)C(F)(F)F | inactive and 61.1 µM (active) | inactive and 61.1 µM (active) | inactive | inactive | inactive | inactive | inactive | inactive | inactive | inactive | inactive | inactive | inactive | inactive | inactive | inactive | inactive | inactive | inactive
C1=Cc2cccc3cccc1c23 | inactive | 23.9 µM (active) and inactive | inactive | inactive | inactive |  | inactive | inactive | inactive | inactive | inactive | inactive | inactive | inactive | inactive | inactive | inactive | inactive | inactive
